Bioassay records (PubChem BioAssay)
Rtt109 Vps75: blocks Candida albicans Rtt109/Vps75 acetyltransferase activity | purified Rtt109/Vps75, ThioGlo CoA-SH fluorescence, 4 h | Q5AAJ8 | inhibition, % at 34.9 µM | AID 540336 | hit rate 0.16% among 330,000;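 active means inhibition of at least 50% in every replicate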
m5-HT2A agonist: agonists of mouse serotonin 5-HT2A receptor (HTR2A). AID 624169. P35363. hit rate 0.66% among 360,000. CHO-K1 mHTR2A beta-arrestin complementation, luminescence; percent of 30 µM serotonin response. activation, % at 7.6 µM;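 active means activation above a run cutoff, the mean activation of all tested compounds plus 3 SD, cut at about 14% in these data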;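 further: 0% = plate median of compound wells and 100% = 30 µM serotonin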
TLR4 MyD88 comp: blocks binding of human TLR4 to MyD88 | O00206+Q99836 | HeLa CL3-4 TLR4/MyD88 BLA complementation, FRET ratio | inhibition, % at 8.4 µM | hit rate 0.18% among 200,000 | AID 861; in the data active means inhibition above about 25%;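 further: 0% = vehicle and 100% = reference inhibitor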
LANA-H2B inh: blocks KSHV LANA binding to histone H2A/H2B | cell-free LANA-H2A/H2B peptide, fluorescence polarization | inhibition, % (concentration not given with the values) | hit rate 0.6% among 320,000 | AID 2629; in the data active means inhibition mostly above about 10%, no sharp cut-off; inactive means mostly below about 6.7%
NOD2 RIPK2 PPI: inhibitors of human NOD2-RIPK2 interaction. O43353. CHO BLA complementation NOD2-RIPK2, CCF4 ratio. inhibition, % at 4.98 µM. hit rate 0.38% among 360,000; in the data active means inhibition above about 21%;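 further: 0% = vehicle only and 100% = reference blocker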
Target sequence (O43353 whole entry, looked up): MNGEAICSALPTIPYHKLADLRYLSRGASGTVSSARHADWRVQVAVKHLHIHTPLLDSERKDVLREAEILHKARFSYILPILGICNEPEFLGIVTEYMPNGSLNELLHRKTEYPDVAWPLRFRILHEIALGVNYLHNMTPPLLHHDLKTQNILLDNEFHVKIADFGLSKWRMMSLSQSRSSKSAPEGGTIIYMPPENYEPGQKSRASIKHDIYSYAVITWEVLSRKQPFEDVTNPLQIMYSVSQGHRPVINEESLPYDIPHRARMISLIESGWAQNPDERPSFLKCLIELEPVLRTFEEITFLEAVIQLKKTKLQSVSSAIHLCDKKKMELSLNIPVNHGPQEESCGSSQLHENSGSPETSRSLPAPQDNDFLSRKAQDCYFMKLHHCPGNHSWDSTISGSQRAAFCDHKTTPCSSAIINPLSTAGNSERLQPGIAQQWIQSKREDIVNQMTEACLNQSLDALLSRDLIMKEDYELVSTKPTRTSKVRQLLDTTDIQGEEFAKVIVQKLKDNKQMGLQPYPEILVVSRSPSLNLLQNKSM
TLR9-MyD88 inh: inhibitors of human TLR9-MyD88 binding; Q9NR96+Q99836; CHO BLA complementation TLR9-MyD88, CCF4 FRET ratio; inhibition, % at 4.98 µM; hit rate 0.21% among 340,000;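 active means inhibition above the mean over all tested compounds plus 3 SD, cut at about 21% in these data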;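 further: 0% = DMSO only wells and 100% = clavulanate BLA inhibitor control wells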
OPRM1 ag: OPRM1 agonism in mouse HTR2A counterscreen. U2OS OPRM1 beta-arrestin PathHunter, luminescence; DMSO 0%, DAMGO 9.3 µM 100%. AID 624380. shares compounds with m5-HT2A agonist. hit rate 5.3% among 2,300. activation, % at 9.3 µM;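 active means mean activation above the mean of DMSO-only wells plus 3 SD, cut at about 0.5% in these data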
HTR2A ag conf: mouse HTR2A agonism confirmed | shares compounds with m5-HT2A agonist | CHO-K1 PathHunter beta-arrestin recruitment, luminescence; DMSO 0%, 30 µM serotonin 100% | activation, % at 7.6 µM | hit rate 19% among 2,300 | AID 624381;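 active means mean activation across triplicates above the hit threshold derived in the original primary screen, cut at about 15% in these data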
* marks the source's active call; other numbers are inactive results; ? = inconclusive; · = no result shown. Compounds with a hit are over-represented: about 1.8% of the library has one in this group of screens.

SMILES | Rtt109 Vps75 | m5-HT2A agonist | TLR4 MyD88 comp | LANA-H2B inh | NOD2 RIPK2 PPI | TLR9-MyD88 inh | OPRM1 ag | HTR2A ag conf
Cc1c(C(=O)NC(=S)Nc2ccc(N3CCOCC3)cc2)cccc1[N+](=O)[O-] | -4 | 1 | 7 | 0 | -2 | 5 | · | ·
O=C(NCCc1ccccc1)c1ccc(CS(=O)(=O)c2ccc(Br)cc2)o1 | 19 | -1 | · | 8 | 1 | 4 | · | ·
CCOC(=O)N1CCC(N2C(=O)c3ccc(C(=O)NCc4ccco4)cc3C2=O)CC1 | 1 | 23* | -9 | -2 | -2 | 3 | 0 | -4
C=CCN(CC=C)CCOc1cccc2ccccc12 | -1 | 14* | -18 | 0 | -4 | 4 | 0 | 23*
Cc1ccc(-n2c(C)nnc2SCC(=O)N(C)c2c(N)n(Cc3ccccc3)c(=O)[nH]c2=O)cc1 | 11 | 17* | · | 7 | 11 | -10 | 0 | -2
COc1ccc(NC(=O)C2c3ccccc3OCC(=O)N2C2CC2)cc1 (stereo unspecified) | · | 0 | · | · | -4 | · | · | ·
O=C(O)c1ccc(/C=N/Nc2ccc(C(F)(F)F)cn2)cc1 | 9 | 18* | -13 | · | 3 | -4 | -1 | -2
CN(C)CCN1CCN(C2CN(Cc3cn(Cc4ccc(Cl)cc4)nn3)S(=O)(=O)C2)CC1 (stereo unspecified) | · | 1 | · | · | -6 | · | · | ·
CC1(O)C(c2ccccc2)=Nc2ccccc21 (stereo unspecified) | · | 1 | · | · | -1 | -3 | · | ·
COc1ccc(C(=O)/C=C/c2cn(CC(O)CN3CCN(C)CC3)c3ccccc23)cc1OC (stereo unspecified) | 3 | -11 | · | -22 | -2 | -1 | · | ·
CC(C)(C)C(=O)NCc1ccc(C(=O)CSc2nnc(-c3ccncc3)n2C2CC2)s1 | 6 | 16* | · | · | 5 | -7 | -1 | -2
CCCCCc1c(O)nc(SCC(=O)O)[nH]c1=O | · | · | -1 | · | · | · | · | ·
Cc1ccc(C(=O)C2=C(O)C(=O)N(Cc3ccco3)C2c2ccc(N(C)C)cc2)o1 (stereo unspecified) | 21 | 13 | · | 4 | -3 | -10 | · | ·
CCCCN(C(=O)C(C)N1C(=O)c2ccccc2C1=O)c1c(N)n(CCCC)c(=O)[nH]c1=O (stereo unspecified) | 19 | 1 | · | 2 | -14 | -9 | · | ·
COC(=O)c1cc(S(=O)(=O)N(Cc2ccccc2)C(C)(C)C)c[nH]1 | 16 | -1 | · | 0 | 5 | 6 | · | ·
CNc1ncnc2c1ncn2[C@H]1CN(Cc2cccs2)C[C@@H](CO)O1 | · | -1 | · | · | 1 | · | · | ·
C=CCn1c2ccccc2c2nnc(SCCCn3c(=O)[nH]c4ccccc43)nc21 | 13 | 17* | -13 | · | -1 | 2 | 0 | 3
CC(=O)Nc1ccc(S(=O)(=O)N2CC(=O)NC(=O)C2)cc1 | -8 | 20* | · | -1 | 4 | 0 | 0 | -4
C=CCN1C(=O)c2ccc(C(=O)N3CCN(S(=O)(=O)c4cccc(Cl)c4)CC3)cc2C1=O | 6 | -4 | · | 2 | 2 | -12 | · | ·
CCn1cc(C(=O)N2CCN(c3ccccc3F)CC2)c(=O)c2ccc(C)nc21 | 12 | 15* | 10 | 0 | -4 | 11 | -1 | -2
CC(C)Oc1ccc(F)cc1-c1cc(C(=O)NCc2ccc(F)cc2)[nH]n1 | · | -8 | · | · | -18 | · | · | ·
CCOC(=O)CSc1nc2sc3c(c2c(=O)n1CC)CC(C)(C)OC3 | 14 | 23* | -8 | -2 | -15 | -7 | 0 | -1
O=C(Nc1cccc2nsnc12)c1ccc(-c2cccc(Cl)c2)o1 | 12 | 16* | -13 | 2 | 2 | -8 | 0 | 0
CC(C)C[C@H](NC(=O)N1CCn2c1nc1ccccc12)C(=O)NCc1ccccc1 | 29 | 15* | · | 1 | -3 | -5 | · | 7
Cc1cc(S(=O)(=O)Nc2ccc(C(=O)NCCN3CCOCC3)cc2)ccc1F | · | 2 | · | · | -4 | -1 | · | ·
SMILES | Rtt109 Vps75 | m5-HT2A agonist | TLR4 MyD88 comp | LANA-H2B inh | NOD2 RIPK2 PPI | TLR9-MyD88 inh | OPRM1 ag | HTR2A ag conf
CC(C)OCCCNc1ncnc2c1cnn2-c1ccccc1 | -2 | 5 | 16 | -3 | -1 | -4 | · | ·
Cc1ccc(C2=CC(c3ccccc3)n3ncnc3N2)c(C)c1 (stereo unspecified) | -9 | 1 | · | -4 | -9 | -7 | · | ·
CCCC(=O)Nc1c(-c2ccccc2)c(=O)c(C)nn1-c1ccc(Cl)cc1 | -3 | 15* | -2 | 6 | 1 | -9 | -1 | -3
O=C(NCCN1CCOCC1)c1ccc(NC(=O)c2ccc(Br)o2)cc1 | · | -9 | · | · | -5 | · | · | ·
COc1cc(C2NC(=O)C(C#N)=C(S)N2c2ccc(C)cc2)ccc1OC(C)C (stereo unspecified) | ? | 0 | -23 | -1 | 2 | 14 | · | ·
O=C(Nc1ccnn1C1CCN(CC2CC=CCC2)CC1)c1ccccc1 (stereo unspecified) | -6 | -3 | · | · | -5 | 18 | · | ·
CCN1CCc2nc(N)sc2C1 | -5 | 7 | -3 | 0 | -1 | -5 | · | ·
CC(=O)c1ccc(OCC(O)CN2CCN(CCO)CC2)cc1 (stereo unspecified) | -13 | 17* | 7 | 4 | -9 | -12 | -1 | -3
CN1CCn2cnc(C(=O)Nc3ccc(CNC(=O)OC(C)(C)C)cc3)c2C1=O | · | 16* | · | · | -3 | 2 | -1 | -3
O=C(c1cc([N+](=O)[O-])cc([N+](=O)[O-])c1)N(Cc1nnc(-c2ccccc2Cl)o1)C1CC1 | 3 | 1 | -23 | 3 | 5 | 0 | · | ·
CCN1CCN(c2ccc(Nc3ccnc4ccccc34)cc2)CC1 | 3 | -3 | · | -3 | 5 | 12 | · | ·
Cc1ccc(S(=O)(=O)Nc2ccc3c(c2)CC(=O)N([C@H](C)CO)C[C@@H](C)[C@H](CN(C)Cc2ccc(-c4ccccc4)cc2)O3)cc1 | -1 | 19* | · | 3 | 6 | 3 | -1 | 18*
O=C(CN1C(=O)/C(=C/c2ccc(F)cc2)SC1=S)NC1CCS(=O)(=O)C1 (stereo unspecified) | 0 | 9 | · | 7 | -14 | 0 | · | ·
O=C(Nc1ccc2c(c1)COC2=O)c1ccc(Cl)c(Cl)c1 | -6 | -2 | · | 1 | 0 | 7 | · | ·
Cc1ccc(CNC(=O)c2ccc(N3CCC4(CC3)CC(c3cccc(Br)c3)=NO4)c([N+](=O)[O-])c2)cc1 | 1 | 14* | · | 1 | -4 | 8 | -1 | 0
COC(=O)[C@@]12C[C@@H](CC(=O)N3CCSCC3)C(=O)N(CCc3ccc(OC)c(OC)c3)C1=CCC(C)(C)C2 | · | 5 | · | · | -9 | · | · | ·
N#CC1(NC(=O)CSc2ccccn2)CCCCC1 | 2 | 15* | · | -2 | -4 | 1 | -1 | -4
